Unmarked numbers belong to inactive results. Entries that show only a call come without a potency. For some assays here: Potency and affinity values are given separately. Activity calls are given as the source filed them. Unless noted, the rule behind the calls is not given here.
Experiments:
[1] = antimalarial activity against Dd2 strain (AID 2302;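 active = growth inhibition above 50% at the single 2 µM test dose, taken to imply half-maximal potency below 2 µM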); conditions: P. falciparum Dd2 in RBCs, LDH growth readout, 72 h; at 2 µM; hits give high values
[2] = human hepatoma cell viability loss – ATP luminescence, cytotoxicity control for P. falciparum antimalarial project, primary screen (AID 2303;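 active = inhibition above 50%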); conditions: HepG2 viability, 24-48 h, at 10 µM, hits give high values
[3] = molecular target: L-lactate dehydrogenase (Plasmodium falciparum (isolate CDC / Honduras)) (UniProt Q27743); experiment: PfLDH activity inhibition – cell lysate, 3D7 strain, counter-screen for P. falciparum growth inhibition project (AID 2304); conditions: P. falciparum 3D7 crude extract, LDH APAD/NBT absorbance; at 2 µM; hits give high values
[4] = inhibition of 3D7 malaria parasite growth – strain 3D7 (AID 2306); conditions: P. falciparum 3D7 erythrocytic growth, LDH absorbance, 72 h; at 2 µM; hits give high values
[5] = molecular target: Calcium-dependent protein kinase 1 (Plasmodium falciparum (isolate 3D7)) (UniProt P62344); experiment: PfCDPK1 kinase inhibitors, biochemical, TCAMS library (AID 1159585; cut-off not given, nearly all actives have IC50 up to about 0.98 µM;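 note: inhibitors leave more ATP so luminescence rises with inhibition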); conditions: recombinant PfCDPK1, Kinase-Glo ATP depletion luminescence
[6] = molecular target: Plasmodium falciparum protein kinase 6 (PK6, PF3D7_1337100) (UniProt Q8IDW1); experiment: PfPK6 kinase inhibitors, biochemical, TCAMS library (AID 1159586); conditions: recombinant PfPK6, Kinase-Glo ATP depletion luminescence
[7] = molecular target: Protein kinase 7 (PK7), Plasmodium falciparum 3D7 (PF3D7_0213400) (UniProt Q7YTF7); experiment: inhibition of Plasmodium PK7 catalytic activity – biochemical, TCAMS antimalarial set, Kinase-Glo luminescence (AID 1159587); conditions: recombinant PfPK7, Kinase-Glo ATP depletion luminescence
[8] = molecular target: Calcium-dependent protein kinase 4 (Plasmodium falciparum (isolate 3D7)) (UniProt Q8IBS5); experiment: PfCDPK4 kinase inhibitors, biochemical, TCAMS library (AID 1159588; cut-off not given, nearly all actives have IC50 up to about 0.91 µM); conditions: recombinant PfCDPK4, Kinase-Glo ATP depletion luminescence
Sequence of Calcium-dependent protein kinase 4 (Plasmodium falciparum (isolate 3D7)) (Q8IBS5 whole entry, looked up): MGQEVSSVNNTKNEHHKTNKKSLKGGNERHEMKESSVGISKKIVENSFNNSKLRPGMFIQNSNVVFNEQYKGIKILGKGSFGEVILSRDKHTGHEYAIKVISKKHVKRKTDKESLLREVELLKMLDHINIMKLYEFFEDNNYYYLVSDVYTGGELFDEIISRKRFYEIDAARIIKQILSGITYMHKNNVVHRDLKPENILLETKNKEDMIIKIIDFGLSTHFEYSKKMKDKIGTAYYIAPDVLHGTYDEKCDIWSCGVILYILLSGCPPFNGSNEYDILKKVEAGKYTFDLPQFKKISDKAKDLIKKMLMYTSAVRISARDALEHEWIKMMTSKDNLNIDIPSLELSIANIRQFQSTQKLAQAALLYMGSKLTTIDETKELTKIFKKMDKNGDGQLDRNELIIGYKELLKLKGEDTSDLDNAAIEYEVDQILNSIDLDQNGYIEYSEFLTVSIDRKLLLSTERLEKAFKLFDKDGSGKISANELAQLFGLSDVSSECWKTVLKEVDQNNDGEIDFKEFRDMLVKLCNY

Sequence of L-lactate dehydrogenase (Plasmodium falciparum (isolate CDC / Honduras)) (Q27743 whole entry, looked up): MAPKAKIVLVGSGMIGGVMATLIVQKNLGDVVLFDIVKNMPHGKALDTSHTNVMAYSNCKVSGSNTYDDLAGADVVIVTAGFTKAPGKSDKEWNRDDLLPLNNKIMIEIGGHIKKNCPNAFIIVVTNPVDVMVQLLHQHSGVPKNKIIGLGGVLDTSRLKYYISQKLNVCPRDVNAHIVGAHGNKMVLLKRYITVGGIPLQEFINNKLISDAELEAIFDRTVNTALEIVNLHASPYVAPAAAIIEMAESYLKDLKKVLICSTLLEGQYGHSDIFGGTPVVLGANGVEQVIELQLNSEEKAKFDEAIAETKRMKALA
Sequence of Calcium-dependent protein kinase 1 (Plasmodium falciparum (isolate 3D7)) (P62344 whole entry, looked up): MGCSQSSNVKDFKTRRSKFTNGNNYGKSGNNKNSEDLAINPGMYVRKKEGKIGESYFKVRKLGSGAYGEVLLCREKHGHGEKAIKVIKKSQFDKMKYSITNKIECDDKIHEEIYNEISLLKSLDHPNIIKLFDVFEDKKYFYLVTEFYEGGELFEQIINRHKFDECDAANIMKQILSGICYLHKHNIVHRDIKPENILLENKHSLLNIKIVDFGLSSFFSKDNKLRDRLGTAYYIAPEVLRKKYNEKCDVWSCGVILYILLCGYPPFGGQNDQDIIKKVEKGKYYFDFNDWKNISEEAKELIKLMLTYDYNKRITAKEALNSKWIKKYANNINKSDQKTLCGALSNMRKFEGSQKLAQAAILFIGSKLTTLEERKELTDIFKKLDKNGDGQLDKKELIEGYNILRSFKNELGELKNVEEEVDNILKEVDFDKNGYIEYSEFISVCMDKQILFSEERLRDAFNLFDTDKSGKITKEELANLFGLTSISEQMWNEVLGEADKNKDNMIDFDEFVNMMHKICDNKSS
Sequence of Plasmodium falciparum protein kinase 6 (PK6, PF3D7_1337100) (Q8IDW1 1-305): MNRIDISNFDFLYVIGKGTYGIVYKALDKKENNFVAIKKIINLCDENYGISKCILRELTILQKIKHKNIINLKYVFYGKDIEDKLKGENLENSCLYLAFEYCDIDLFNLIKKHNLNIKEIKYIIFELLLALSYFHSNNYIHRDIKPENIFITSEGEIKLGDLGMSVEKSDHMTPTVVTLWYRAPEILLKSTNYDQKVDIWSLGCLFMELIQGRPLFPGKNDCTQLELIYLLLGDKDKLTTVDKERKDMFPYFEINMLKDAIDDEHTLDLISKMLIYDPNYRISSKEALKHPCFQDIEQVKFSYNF
Sequence of Protein kinase 7 (PK7), Plasmodium falciparum 3D7 (PF3D7_0213400) (Q7YTF7 1-343): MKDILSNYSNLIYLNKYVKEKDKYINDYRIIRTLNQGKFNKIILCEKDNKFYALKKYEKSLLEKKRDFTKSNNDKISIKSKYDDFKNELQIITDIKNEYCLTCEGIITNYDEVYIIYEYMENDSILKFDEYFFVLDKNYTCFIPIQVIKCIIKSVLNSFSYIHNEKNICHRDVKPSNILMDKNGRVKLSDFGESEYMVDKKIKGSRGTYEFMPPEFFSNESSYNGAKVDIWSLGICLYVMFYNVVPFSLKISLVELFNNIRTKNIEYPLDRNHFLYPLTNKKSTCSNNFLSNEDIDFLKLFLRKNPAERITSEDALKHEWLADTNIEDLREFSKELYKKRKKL

Row | Compound | growth inhibition [1] | inhibition [2] | inhibition [3] [%] | growth inhibition [4] | outcome [5] | outcome [6] | outcome [7] | outcome [8]
1 | Clc1ccc2c(NN=Cc3ccco3)ccnc2c1 | 96% (active) | 3% | -4 | 100% (active) | inactive | inactive | inactive | inactive
2 | Clc1ccc(Cl)c2[nH]c(CNCCCNc3nc4ccccc4[nH]3)cc12 | 39% | 88% (active) | -6 | 100% (active) | inactive | inactive | inactive | inactive
3 | O=C(Nc1cccc(-c2nc3ccccc3[nH]2)c1)c1ccc(-c2cccc([N+](=O)[O-])c2)o1 | 28% | 22% | -1 | 93% (active) | inactive | inactive | inactive | inactive
4 | CCCCN1C(=O)[C@H]2CC(=O)CC(C3CCCCC3)[C@H]2C1=O (stereo not given in full) | 1% | -1% | -5 | 97% (active) | inactive | inactive | inactive | inactive
5 | COc1cccc(-c2[nH]c3ccccc3c2CN2CCC(c3c(C)cccc3C)CC2)c1 | 24% | 32% | 3 | 99% (active) | inactive | inactive | inactive | inactive
6 | Cc1cccc2[nH]c(-c3cccc(-c4cccc(NC(=O)Nc5ccc(Cl)cc5)c4)c3)nc12 | 94% (active) | 23% | -2 | 100% (active) | inactive | inactive | inactive | inactive
7 | CCOC(=O)c1c(NC(=O)c2ccccc2)sc2c(O)c(CN(CC)CC)ccc12 | 100% (active) | 9% | 4 | 100% (active) | inactive | inactive | inactive | inactive
8 | CCNc1cc(C(=O)N[C@@H](Cc2ccccc2)[C@H](O)CNC(C)(C)Cc2cccc(Cl)c2)cc(N2CCCCS2(=O)=O)c1 | 74% (active) | 17% | 3 | 97% (active) | inactive | inactive | inactive | inactive
9 | CC(=O)Nc1cc(C(=O)Nc2cccc(-c3csc(-c4nc5ccccc5[nH]4)c3)c2)ccc1C | 66% (active) | 31% | 3 | 94% (active) | inactive | inactive | inactive | inactive
10 | Cc1nc(C)n(CC(=O)Nc2cccc(-c3cccc(-c4nc5ccc(C(F)(F)F)cc5[nH]4)c3)c2)n1 | 96% (active) | 62% (active) | -6 | 100% (active) | inactive | inactive | inactive | inactive
11 | Cc1sc(N2CCCCC2)nc1C(=O)Nc1ccc(F)cc1C(F)(F)F | 35% | -18% | 2 | 86% (active) | inactive | inactive | inactive | inactive
12 | CC(O)C1CCCCN1C(=O)c1cccc(-c2cccc(-c3nc4ccc(C(F)(F)F)cc4[nH]3)c2)c1 (stereo not given) | 100% (active) | 32% | -5 | 100% (active) | inactive | inactive | inactive | inactive
13 | Nc1nccc2ccc(-c3ccc(OCc4ccccc4)cc3)cc12 | 67% (active) | 40% | -8 | 101% (active) | inactive | inactive | inactive | inactive
14 | N#Cc1cccc(-c2nc(NCc3cccc(C(F)(F)F)c3)nn2-c2cccc(C(F)(F)F)c2)c1 | 88% (active) | 12% | 3 | 94% (active) | inactive | inactive | inactive | inactive
15 | COc1ccc(C=NNc2cc(C)nc3c(C)cccc23)c2ccccc12 | 98% (active) | 3% | 0 | 102% (active) | inactive | inactive | inactive | inactive
16 | O=C(Nc1ccc(Cl)c(C(F)(F)F)c1)c1ccc(C(=O)Nc2ccc(Cl)c(C(F)(F)F)c2)cc1 | 27% | 9% | -2 | 88% (active) | inactive | inactive | inactive | inactive
17 | CCc1cccc(-n2c(=O)c3cccnc3n2CC(=O)NCc2ccccc2Cl)c1 | 19% | 25% | -8 | 98% (active) | inactive | inactive | inactive | inactive
18 | COCCNCc1ccc(-c2ccccc2CNC2CCN(Cc3ccccc3)CC2)cc1 | 28% | 17% | -1 | 97% (active) | inactive | inactive | inactive | inactive
19 | COc1nc2c(CCN3CC[C@H](NCc4cc(C#N)c5c(c4)CCO5)[C@H](O)C3)ccnc2cc1F | 71% (active) | 31% | -9 | 99% (active) | inactive | inactive | inactive | inactive
20 | NC(=O)C1CCN(Cc2cccc(-c3cccc(-c4nc5ccc(C(F)(F)F)cc5[nH]4)c3)c2)CC1 | 100% (active) | 16% | 3 | 100% (active) | inactive | inactive | inactive | inactive

Row | Compound | growth inhibition [1] | inhibition [2] | inhibition [3] [%] | growth inhibition [4] | outcome [5] | outcome [6] | outcome [7] | outcome [8]
21 | Cc1nc2ccc3ccc(CN(C)c4ccc(C(=O)N[C@@H](CCC(=O)O)C(=O)O)cc4)cc3c2c(=O)[nH]1 | 27% | 42% | 1 | 95% (active) | inactive | inactive | inactive | inactive
22 | COc1ccc2nccc(NN=Cc3ccc(N(C)C)cc3)c2c1 | 95% (active) | 4% | -6 | 101% (active) | inactive | inactive | inactive | inactive
23 | Cc1cc(N[C@@H](Cc2ccccc2)C(=O)NCCCOC(C)C)nc(NCCc2ccc(F)cc2)n1 | 36% | 15% | 0 | 101% (active) | inactive | inactive | inactive | inactive
24 | Cc1cccc2[nH]c(-c3ccc(-c4cccc(CNCc5cccc(N)c5)c4)s3)nc12 | 85% (active) | 15% | -4 | 102% (active) | inactive | inactive | inactive | inactive
25 | NC(=O)c1cccc(Nc2nccc(Nc3ccc(Oc4cccc(Cl)c4)c(Cl)c3)n2)c1 | 12% | -3% | 1 | 93% (active) | inactive | inactive | inactive | inactive
26 | COc1cc(OC)c2c(C)cc(NCCCN3CCOCC3)nc2c1 | 3% | 6% | 0 | 99% (active) | inactive | inactive | inactive | inactive
27 | O=C(Nc1ccc2nc(-c3ccccc3)[nH]c2c1)c1cc(-c2ccc3c(c2)OCCO3)n[nH]1 | 75% (active) | 58% (active) | -2 | 100% (active) | inactive | inactive | inactive | inactive
28 | CC[C@H]1CN2CCc3c([nH]c4ccccc34)[C@@H]2C[C@@H]1CC1c2cc(OC)c(OC)cc2CCN1C (stereo not given in full) | 45% | 31% | 5 | 85% (active) | inactive | inactive | inactive | inactive
29 | Nc1nc(N)c2cc(NC(=O)c3ccc(Cl)c(Cl)c3)ccc2n1 | 83% (active) | 100% (active) | 1 | 100% (active) | inactive | inactive | inactive | inactive
30 | COc1cc(NC(=O)c2sc(-c3ccc(Cl)cc3)cc2NC(=O)CN2CCCC2)ccc1OCCN1CCCC1 | 79% (active) | 29% | 3 | 86% (active) | inactive | inactive | inactive | inactive
31 | c1cc(-c2ccc(CNC3CC3)cc2)cc(-c2nc3ccccc3[nH]2)c1 | 8% | 17% | 1 | 96% (active) | inactive | inactive | inactive | inactive
32 | ON=C1c2cc(OCCN3CCCCC3)c(Cl)cc2-c2cc(Cl)c(OCCN3CCCCC3)cc21 | 98% (active) | 99% (active) | 5 | 97% (active) | inactive | inactive | inactive | inactive
33 | Cc1n[nH]c(C)c1C1CCN(CC2CCC(NC(=O)/C=C/c3ccc(Cl)c(Cl)c3)CC2)CC1 (stereo not given) | 53% (active) | 15% | 3 | 101% (active) | inactive | inactive | inactive | inactive
34 | COc1ccc(-c2ccc3c(-c4ccc(F)cc4)cnc(N)c3c2)cn1 | 86% (active) | 4% | -5 | 99% (active) | inactive | inactive | inactive | inactive
35 | CCCCCCCC1=NN2C(=N)C(=Cc3cc(Br)c(OCc4ccc(F)cc4)c(OCC)c3)C(=O)N=C2S1 | -6% | 4% | 0 | 95% (active) | inactive | inactive | inactive | inactive
36 | CCNc1cc(C(=O)N[C@@H](Cc2ccc(Cl)cc2)[C@H](O)CNC2CCCCC2)cc(N2CCCCS2(=O)=O)c1 | 99% (active) | 6% | -1 | 98% (active) | inactive | inactive | inactive | inactive
37 | CC(C)(C)c1cc(NC(=O)c2ccc(Cl)c([N+](=O)[O-])c2)cc(C(C)(C)C)c1 | 7% | -4% | 4 | 93% (active) | inactive | inactive | inactive | inactive
38 | CN1CCN(Cc2cc(NC(=O)c3ccc(-c4ccc(Cl)cc4Cl)cc3)ccc2-c2ccccc2)CC1 | 21% | 52% (active) | 3 | 95% (active) | inactive | inactive | inactive | inactive
39 | N#Cc1ccccc1C(=O)N(Cc1cncn1Cc1cccc(F)c1)CC1CC1 | 92% (active) | 0% | -1 | 101% (active) | inactive | inactive | inactive | inactive
40 | COc1cc2nc(N(C)CC3COc4ccccc4O3)nc(N)c2cc1OC (stereo not given) | 26% | 11% | -1 | 94% (active) | inactive | inactive | inactive | inactive

— PubChem BioAssay
